The source made the active and inactive calls. Rule for the calls: active = hit-call score of the fitted dose curve at least 0.9, where 1 is the maximum; inactive = score below 0.9.
Experiments:
Settings in all cases: mRNA level, 48 h; actives raise or lower the signal
[1] = read-out: Cyclin D2 (CCND2), CCND2 (gene 894); assay: LTEA_HepaRG_CCND2: Life Technologies and Expression Analysis (LTEA) Assay for Cyclin D2 (CCND2) using HepaRG (AID 2283449);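 note: CCND2 transcript measured by TaqMan qRT-PCR and normalised to three housekeeping genes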
How it was run: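 In this HepaRG study, an eight-point concentration series (max 100 uM, 0.5% DMSO) is applied for 48 h. CCND2 mRNA change is derived by qRT-PCR normalised to ACTB, GAPDH and POLR2A.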

[2] = read-out: Cyclin Dependent Kinase Inhibitor 1A (CDKN1A), CDKN1A (gene 1026); assay: LTEA_HepaRG_CDKN1A: Life Technologies and Expression Analysis (LTEA) Assay for Cyclin Dependent Kinase Inhibitor 1A (CDKN1A) using HepaRG (AID 2283450)
How it was run: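 Differentiated HepaRG cells in serum-free induction medium, exposed 48 h in duplicate to eight half-log concentrations up to 100 uM in 0.5% DMSO. mRNA measured by TaqMan qRT-PCR, normalized to ACTB, GAPDH, POLR2A; bidirectional fit versus DMSO.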

[3] = read-out: catalase (CAT), CAT (gene 847); assay: LTEA_HepaRG_CAT: Life Technologies and Expression Analysis (LTEA) Assay for catalase (CAT) using HepaRG (AID 2283452)
How it was run: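 Differentiated HepaRG cells in serum-free induction medium were dosed 48 h in duplicate, eight half-log concentrations from 100 uM in 0.5% DMSO. Transcript measured by TaqMan qRT-PCR, normalised to ACTB/GAPDH/POLR2A, fitted bidirectionally against DMSO.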

[4] = read-out: flavin-containing dimethylaniline monooxygenases 3 (FMO3), FMO3 (gene 2328); assay: LTEA_HepaRG_FMO3: Life Technologies and Expression Analysis (LTEA) Assay for flavin-containing dimethylaniline monooxygenases 3 (FMO3) using HepaRG (AID 2283453)
How it was run: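 FMO3 transcript quantified by TaqMan qRT-PCR against three housekeeping genes after 48 h chemical exposure of HepaRG cells. Eight-point half-log series, top 100 uM, 0.5% DMSO vehicle; phenobarbital 1mM induction control; up- or down-regulation fitted.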

[5] = read-out: Cytochrome P450 (CYP1A1), CYP1A1 (gene 1543); assay: LTEA_HepaRG_CYP1A1: Life Technologies and Expression Analysis (LTEA) Assay for Cytochrome P450 (CYP1A1) using HepaRG (AID 2283454)
How it was run: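 Differentiated human HepaRG cells, after 48 h plating, exposed in duplicate for 48 h in serum-free induction medium to 8 half-log concentrations up to 100 uM in 0.5% DMSO. CYP1A1 mRNA by qRT-PCR, normalized to ACTB/GAPDH/POLR2A; bidirectional fit versus DMSO.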

[6] = read-out: CFLAR gene, CFLAR (gene 8837); assay: LTEA_HepaRG_CFLAR: Life Technologies and Expression Analysis (LTEA) Assay for CFLAR gene using HepaRG (AID 2283455)
How it was run: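 Gain- or loss-of-signal changes in CFLAR transcript were fitted bidirectionally relative to 0.5% DMSO. Cells (HepaRG, duplicate wells) were dosed for 48 h across eight half-log concentrations topping at 100 uM; quantitation by TaqMan qRT-PCR.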

[7] = read-out: Forkhead box O1 (FOXO1), FOXO1 (gene 2308); assay: LTEA_HepaRG_FOXO1: Life Technologies and Expression Analysis (LTEA) Assay for Forkhead box O1 (FOXO1) using HepaRG (AID 2283456)
How it was run: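 Using one lot of HepaRG hepatic cells kept in 0.5% DMSO, the team applied test chemicals in duplicate, half-log dilutions from 100 uM, for 48 h. Expression, normalised to ACTB/GAPDH/POLR2A, was compared with vehicle in either direction.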

[8] = read-out: growth arrest and DNA damage 45 (GADD45A), GADD45A (gene 1647); assay: LTEA_HepaRG_GADD45A: Life Technologies and Expression Analysis (LTEA) Assay for growth arrest and DNA damage 45 (GADD45A) using HepaRG (AID 2283458)
How it was run: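 GADD45A expression was measured by TaqMan qRT-PCR against three housekeeping genes (ACTB, GAPDH, POLR2A) after 48 h treatment of HepaRG cells. Eight-point half-log series up to 100 uM in 0.5% DMSO, run in duplicate.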

[9] = read-out: Forkhead box O3 (FOXO3), FOXO3 (gene 2309); assay: LTEA_HepaRG_FOXO3: Life Technologies and Expression Analysis (LTEA) Assay for Forkhead box O3 (FOXO3) using HepaRG (AID 2283459)
How it was run: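 Gene-expression endpoint: FOXO3 transcript level by qRT-PCR in HepaRG cultures treated 48 h with chemicals up to 100 uM (half-log, 0.5% DMSO vehicle).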

[10] = read-out: growth arrest and DNA damage 45 (GADD45B), GADD45B (gene 4616); assay: LTEA_HepaRG_GADD45B: Life Technologies and Expression Analysis (LTEA) Assay for growth arrest and DNA damage 45 (GADD45B) using HepaRG (AID 2283461)
How it was run: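 Differentiated human HepaRG cells in serum-free induction medium exposed 48 h in duplicate to eight concentrations, top 100 uM, half-log steps, 0.5% DMSO. GADD45B mRNA by TaqMan qRT-PCR, normalized to ACTB, GAPDH, POLR2A; bidirectional fit versus DMSO.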

[11] = read-out: ABC Transporter (ABCC3), ABCC3 (gene 8714); assay: LTEA_HepaRG_ABCC3: Life Technologies and Expression Analysis (LTEA) Assay for ABC Transporter (ABCC3) using HepaRG (AID 2283462)
How it was run: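 Differentiated human HepaRG cells exposed 48 h in serum-free induction medium, 0.5% DMSO vehicle, 8-point half-log series to 100 uM in duplicate. ABCC3 mRNA by qRT-PCR, normalised to ACTB, GAPDH, POLR2A; bidirectional fit vs DMSO.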

[12] = read-out: ABC Transporter (ABCB11), ABCB11 (gene 8647); assay: LTEA_HepaRG_ABCB11: Life Technologies and Expression Analysis (LTEA) Assay for ABC Transporter (ABCB11) using HepaRG (AID 2283463)
How it was run: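 Using HepaRG cultures held in 0.5% DMSO, chemicals were tested at half-log dilutions from 100 uM for 48 h. Induction or suppression of ABCB11 mRNA, normalized to ACTB, GAPDH and POLR2A, was fitted bidirectionally against vehicle.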

[13] = read-out: ABC Transporter (ABCC2), ABCC2 (gene 1244); assay: LTEA_HepaRG_ABCC2: Life Technologies and Expression Analysis (LTEA) Assay for ABC Transporter (ABCC2) using HepaRG (AID 2283464)
How it was run: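 Differentiated HepaRG cells in serum-free induction medium exposed 48 h to eight half-log concentrations up to 100 uM, 0.5% DMSO, in duplicate. ABCC2 mRNA measured by qRT-PCR (TaqMan, Fluidigm), normalized to ACTB, GAPDH and POLR2A. Fitted in both directions against DMSO.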

[14] = read-out: Broad substrate specificity ATP-binding cassette transporter ABCG2 (Homo sapiens) (UniProt Q9UNQ0); assay: LTEA_HepaRG_ABCG2: Life Technologies and Expression Analysis (LTEA) Assay for ABC Transporter (ABCG2) using HepaRG (AID 2283465)
How it was run: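 Gene expression of ABCG2 in HepaRG liver cells is quantified by qRT-PCR following 48 h exposure across an eight-point series topping at 100 uM. Values come from bidirectional fitting relative to DMSO vehicle.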

[15] = read-out: ATP-citrate lyase (ACLY), ACLY (gene 47); assay: LTEA_HepaRG_ACLY: Life Technologies and Expression Analysis (LTEA) Assay for ATP-citrate lyase (ACLY) using HepaRG (AID 2283466)
How it was run: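 ACLY expression changes in human HepaRG liver cells are quantified by qRT-PCR after 48 h exposure to test chemicals (maximum 100 uM, half-log steps). Values are fitted in both directions relative to 0.5% DMSO vehicle.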

[16] = read-out: Peroxisomal acyl-coenzyme A oxidase 1 (ACOX1) gene, ACOX1 (gene 51); assay: LTEA_HepaRG_ACOX1: Life Technologies and Expression Analysis (LTEA) Assay for Peroxisomal acyl-coenzyme A oxidase 1 (ACOX1) gene using HepaRG (AID 2283467)
How it was run: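 Human HepaRG hepatic cultures, 48 h treatment with test chemicals up to 100 uM. ACOX1 expression read by qRT-PCR relative to 0.5% DMSO vehicle.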

[17] = read-out: Alkaline Phosphatase, Placental (ALPP) gene, ALPP (gene 250); assay: LTEA_HepaRG_ALPP: Life Technologies and Expression Analysis (LTEA) Assay for Alkaline Phosphatase, Placental (ALPP) gene using HepaRG (AID 2283468)
How it was run: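 HepaRG cells plated 48 h, then exposed in duplicate for 48 h in serum-free induction medium to 8-point half-log series from 100 uM in 0.5% DMSO. ALPP mRNA by TaqMan qRT-PCR, normalized to ACTB/GAPDH/POLR2A; bidirectional fit versus DMSO.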

[18] = read-out: Cyclin D1 (CCND1), CCND1 (gene 595); assay: LTEA_HepaRG_CCND1: Life Technologies and Expression Analysis (LTEA) Assay for Cyclin D1 (CCND1) using HepaRG (AID 2283451)
How it was run: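 Differentiated HepaRG cells exposed 48 h in serum-free induction medium to eight half-log concentrations from 100 uM top, 0.5% DMSO, duplicates. CCND1 mRNA measured by Fluidigm TaqMan qRT-PCR, normalised to ACTB, GAPDH, POLR2A; bidirectional fit.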

[19] = read-out: ABC Transporter (ABCB1), ABCB1 (gene 5243); assay: LTEA_HepaRG_ABCB1: Life Technologies and Expression Analysis (LTEA) Assay for ABC Transporter (ABCB1) using HepaRG (AID 2283460)
How it was run: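 Human liver HepaRG line treated 48 h with up to 100 uM compound (eight half-log points, 0.5% DMSO); ABCB1 mRNA change fitted bidirectionally against DMSO controls.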

Chain of Broad substrate specificity ATP-binding cassette transporter ABCG2 (Homo sapiens) (Q9UNQ0 whole entry, looked up): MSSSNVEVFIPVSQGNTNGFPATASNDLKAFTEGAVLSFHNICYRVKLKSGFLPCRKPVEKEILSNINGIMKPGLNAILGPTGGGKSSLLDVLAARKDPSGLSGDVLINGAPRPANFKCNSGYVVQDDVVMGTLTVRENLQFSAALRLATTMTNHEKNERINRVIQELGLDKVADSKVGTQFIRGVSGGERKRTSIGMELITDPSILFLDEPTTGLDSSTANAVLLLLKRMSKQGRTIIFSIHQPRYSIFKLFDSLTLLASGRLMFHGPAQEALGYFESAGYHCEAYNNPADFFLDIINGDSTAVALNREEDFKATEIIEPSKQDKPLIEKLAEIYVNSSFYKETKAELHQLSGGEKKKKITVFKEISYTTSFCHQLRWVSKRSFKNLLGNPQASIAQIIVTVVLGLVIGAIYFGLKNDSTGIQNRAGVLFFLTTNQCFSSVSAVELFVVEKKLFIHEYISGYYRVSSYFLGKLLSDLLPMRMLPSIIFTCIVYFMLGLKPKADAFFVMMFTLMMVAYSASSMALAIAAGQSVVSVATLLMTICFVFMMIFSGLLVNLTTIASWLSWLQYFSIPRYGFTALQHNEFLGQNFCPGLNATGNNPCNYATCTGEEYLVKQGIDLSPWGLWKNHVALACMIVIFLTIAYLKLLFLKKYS

Structure (SMILES)	outcome [1]	outcome [2]	outcome [3]	outcome [4]	outcome [5]	outcome [6]	outcome [7]	outcome [8]	outcome [9]	outcome [10]	outcome [11]	outcome [12]	outcome [13]	outcome [14]	outcome [15]	outcome [16]	outcome [17]	outcome [18]	AC50 [5]	outcome [19]
CNC(=O)[C@H]1O[C@@H](n2cnc3c(NCc4cc(Cl)ccc4OCc4cc(C)no4)ncnc32)[C@H](O)[C@@H]1N	inactive	inactive	inactive	inactive	inactive	inactive	inactive	inactive	inactive	inactive	inactive	inactive	inactive	inactive	inactive	inactive	inactive			
NCC1(Cc2noc(=O)[nH]2)CCCCC1		inactive	inactive	inactive		inactive	inactive	inactive	inactive	inactive	inactive	inactive	inactive	inactive	inactive	inactive	inactive	inactive	73.3 µM (active)	inactive
CC(=O)C(C)=CC1C(C)=CCCC1(C)C (stereo not drawn)		inactive	inactive	inactive	inactive	inactive	inactive	inactive	inactive	inactive	inactive	inactive	inactive	inactive	inactive	inactive	inactive			
Oc1ccc2c(c1)OC[C@@H](N1CCC(O)(c3ccc(F)cc3)CC1)[C@H]2O		inactive	inactive	inactive	inactive	inactive	inactive	inactive	inactive	inactive	inactive	inactive	inactive	inactive	inactive	inactive	inactive	inactive		

From PubChem BioAssay (EPA / NIEHS)
